# ± gives the standard deviation of the averaged measurements. Over roughly 25,000 sequences, “ln(normalized median fluorescence intensity)” has its median near 8.6; the highest 2% begin near 10. Only a selection was taken, and the highest values are over-represented in it overall.
# System: PfAP2-EXP AP2 domain (GST-tagged)
# Experiment: gcPBM binding intensity (ln(normalized median fluorescence intensity)); higher = stronger DNA binding
# How it was run: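 The highest Masliner-normalised natural-log median intensity across replicate spots of either probe orientation is reported as binding intensity. GST-tagged P. falciparum DNA-binding domains expressed in E. coli were applied for 1 h to an Agilent 4 × 180k array of primer-extended double-stranded 36-bp intergenic genomic probes plus negative controls, and bound protein was detected with Alexa488 anti-GST antibody and scanned at 488 nm.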
row,Sequence,gcPBM binding intensity (ln)
1,ATATATATATATAACACACGCAAAAAAATTAAATAA [CACACA_site1400],9.96 ± 0.11
2,AAAAAAAAAAGAAACACACACATATATATATATAAT [CACACA_site5052],8.61 ± 0.52
3,TGAAGAATATTTTTCACACATATATATATATATATA [CACACA_site6080],10.2 ± 0.38
4,ATATATATATATTTATGTACATATTATTTATTCTTT [XGTACX_site6567],9.94 ± 0.17
5,ATATATATATATATATGTACATATATTTTTATTTAT [XGTACX_site3508],10.3 ± 0.26
6,AAAAAAAAATTAAAAACACACATATAAATAAATATA [CACACA_site6845],8.48 ± 0.48
7,TTTTAAATAAATCATGCATGCACATATAATTATATT [TGCATGCA_site151],9.94 ± 0.33
8,CATTTTAAAGAAAATACACACAAAAATAGATATATA [CACACA_site6773],8.66 ± 0.38
9,TAAAAAATAAAATACACACACATATATATATATATA [CACACA_site1323],10.2 ± 0.64
10,AAAATATATATGTATGTTTATATGTTTATATATATT [XGTACX_negctrl_site337],8.18 ± 0.49
11,ATAAAAAAAAGAAAAACACACACATATATATATATA [CACACA_site8243],10.2 ± 0.16
12,ATATATATTATAATCTGTACATAAATATATAATAAA [XGTACX_site5425],8.39 ± 0.33
13,AAAAATATATAAAGAAAAAGAATATAATATAAAATA [GTGCAC_negctrl_site208],8.53 ± 0.38
14,ATATATATCTTTTGTGTGCACATATATATAATATAT,8.97 ± 0.24
15,ATAATTAATGATGTATGTACGGAATTTATATATTTG [XGTACX_site5685],8.4 ± 0.33
16,AATATTATATATATGGGTACTAATTCCTTTAATTTC [XGTACX_site102],8.15 ± 0.3
17,TGTTAATTTCATTTTCTACACACCTATCCTTTTTTT [CACACA_site8157],8.88 ± 0.47
18,ATAATATAAATATGCACACAAATTATTACCCAAAAA [CACACA_site2524],8.56 ± 0.2
19,TGAAGGATATATTCCGTGCACATATAAATATATACA,8.735 ± 0.007
20,CGCATGCAATGTTAATGTACATATATATATATATGT [XGTACX_site3316],9.395 ± 0.049
21,TTAAAAATAATATTATGTACTAAGAATAAATATATA [XGTACX_site3100],8.34 ± 0.43
22,AACATATACACGAACACACACACATATAAATAAATA [CACACA_site6380],8.74 ± 0.56
23,TTGTAATATCTTGTCACACATATATATATATATATA [CACACA_site4937],10.2 ± 0.57

row,Sequence,gcPBM binding intensity (ln)
1,ATATAAATAAAAAAAAGTACATAATATATAAAAATA [XGTACX_site3065],8.72 ± 0.33
2,TCATAAAAGATTAAGTGTACATGTGCTACTCTTATA [XGTACX_site6255],8.34 ± 0.25
3,AGGATACACGGACACACACACATATAGATTTATATA [CACACA_site6552],8.59 ± 0.52
4,AATATATATATATGTGCACACATATATAATATGTAT [CACACA_site716],8.53 ± 0.28
5,ATAAGATGATGGAACTGTAATATATATATATATATA [CACACA_negctrl_site839],10 ± 0.5
6,CACAAACACCCAAACACACACACACCGACATACATA [CACACA_site4410],8.41 ± 0.54
7,GTGTGTTGTATATACTGTACATACTTTATATATAGT [XGTACX_site1876],8.63
8,TTTTGAAGCTTTAAAACATATATATATATATATATA [CACACA_negctrl_site184],10.3 ± 0.4
9,ATAAGTAATATAATATGTACATATATATATATATAT [XGTACX_site3818],10.2 ± 0.37
10,GGAACAAATAATATCACACATATATATATATATATA [CACACA_site5670],10.3 ± 0.23
11,TATTGTTATTAAAAATGTACATATAAATTTCTTATT [XGTACX_site1409],8.32 ± 0.33
12,ACTAATAAAGGTGTAATACACACTATAAAAAGGAAT [CACACA_site1124],8.88 ± 0.57
13,ATGGGAATATAATTATGTACATATAAAAATTATAAA [XGTACX_site5336],8.62 ± 0.34
14,AGAGAAGAAAACAAAACACACACATATATCTTAATA [CACACA_site8699],8.63 ± 0.71
15,TATATATATAATATATGTACATATTAATTATGTATA [XGTACX_site5366],8.79 ± 0.13
16,TCCTACATATTATAGTGTACATTTTCATGTTCATAT [XGTACX_site4308],8.62 ± 0.39
17,ATAAAAAATATCACATAAAATAAAAAAAGAAAGGAT [XGTACX_negctrl_site294],9.06 ± 0.52
18,TATTGTATCCTTAATGCATGCACCAAATAAAAAAAG [TGCATGCA_site541],10.21 ± 0.064
19,TATTCCCCCCAACACACACACACACCGACATACCAC [CACACA_site8723],10.2 ± 0.23
20,TATATATATATATAAGTGCATATAAAAATCGTTCGT,10.3 ± 0.18
21,AATTATTTACCCTATACACACAAAACACGCTAAAAA [CACACA_site1211],8.79 ± 0.43
22,CATTATAAGAAACACACACACATATATATATATATA [CACACA_site1051],10.2 ± 0.47
23,AAAAAAAAAAAATATATATATATATATATATATATA [CACACA_negctrl_site1606],10.3 ± 0.21

row,Sequence,gcPBM binding intensity (ln)
1,ATATAGTAAAATTATACACACATGAATTTTCCCATG [CACACA_site1770],8.48 ± 0.49
2,TGATATATATATATATATATAACACACGCAAAAAAA [TGCATGCA_negctrl_site240],8.73 ± 0.51
3,AATATTTTTTTTTAAACATGCATATTTGCATTACCC [TGCATGCA_site437],8.58 ± 0.41
4,TTGCATTGATCAAACATACACACATGGTTAATAAAA [CACACA_site2084],8.64 ± 0.47
5,TATAAAAAAAAATGTGGTACATATTTCCATTTTCCA [XGTACX_site4571],8.11 ± 0.23
6,AAATGTACAGGACGCACACACATATATATATATATA [CACACA_site3674],10.4 ± 0.81
7,ATTATATATAATATAGTGCATGTAAAAAATAAAACA,9.23 ± 0.33
8,ATATATATTATGTGTGTGCACTTTTGTTATTATTAT,9 ± 0.33
9,ATCTTTCAATAATTCACACATATATATATATATATA [CACACA_site4598],10.2 ± 0.28
10,ATGCTTCCTTAGGAATGTACACACATATATAATATG [XGTACX_site873],8.69 ± 0.35
11,CTTAAAAAAATATATTGTACATATATATATACAACT [XGTACX_site1281],8.33 ± 0.3
12,TATTGTTATGTCGTTATTAACTTTCTTTAATTAATT [CACACA_negctrl_site174],8.95 ± 0.29
13,AAAACTATATTAATGTGTACACATCAAAATATTAAT [XGTACX_site6767],8.65 ± 0.13
14,AGGCACGTGTTATATACACACATAATCAAATAAACT [CACACA_site7852],8.76 ± 0.56
15,TATCTGTAAATGGACACACACATATATATATATATA [CACACA_site5926],10.2 ± 0.2
16,AACGAAATCATCAAGTGTACTAGTTTATTATTAATA [XGTACX_site6161],8.38 ± 0.42
17,ATCTATATAATATATACACACAAATATACAAAAAAA [CACACA_site1013],8.64 ± 0.56
18,TATATGAAGCTATAGACACACATATAAAAATATAAT [CACACA_site4850],8.64 ± 0.47
19,TTTTTTTATTATTCTTATATAAAAATTTTTTTTAAT [CACACA_negctrl_site159],8.27 ± 0.45
20,AAATAAAATAAAAACATGCACACTTTATTTTTTTTA [CACACA_site2800],8.49 ± 0.26
21,CATATTTTGAACTTCACACATATATATATATATATA [CACACA_site4228],10.2 ± 0.3
22,ATTTTTTTTGTAAAAGTGCATATATATATATATATA,10.4 ± 0.35
23,ATATAAAAAAAATTTAGTACATATATATATATATAT [XGTACX_site8635],10.2 ± 0.48

row,Sequence,gcPBM binding intensity (ln)
1,AAAAAAAATACATACACACACACACCCACATATATA [CACACA_site3561],8.75 ± 0.65
2,AAAAATAAAAAAATGACACACATATATATATATATA [CACACA_site2307],10 ± 0.53
3,AATATAAAATCAAGAAATTAAAAAAAAACAGAAAAC [CACACA_negctrl_site1004],8.93 ± 0.49
4,TATAATATATACAAATGTACATATATATATATATAT [XGTACX_site4559],10.2 ± 0.42
5,AAAAAAAAAAAAAATTCACACACATATAAAAAATTA [CACACA_site8140],8.31 ± 0.47
6,ATTTTTTTATAAAATTTTTATATAATTTATTATAAA [GTGCAC_negctrl_site96],8.16 ± 0.52
7,TAATAAATAGGACACACACACATATATATATATTAT [CACACA_site4891],8.87 ± 0.52
8,TTAACATATTTGTTAGTGCATTTTGATATTACACAT [GTGCAC_site9978],8.6 ± 0.33
9,CAACATTTGAAACACACACACATACAAACAAACAAA [CACACA_site3306],8.89 ± 0.47
10,AAGGTAAAATATAAGTGTACTTTTTCTTAATCTTCG [XGTACX_site514],8.31 ± 0.15
11,ATTATTAAAAAGATGTAAATAAATGAATATATGCTT [CACACA_negctrl_site539],8.47 ± 0.39
12,TCCTTGCATTTTAAAACACACAAAAATTAATTGTTA [CACACA_site7152],8.55 ± 0.32
13,ATATAAAAAAAAAATTGTACAAAAATATATACATAT [XGTACX_site469],8.53 ± 0.42
14,CCCCCCCACGAACACACACACATACATACCACATAT [CACACA_site7149],10.41 ± 0.028
15,TTAAGATCCTAAAAAACACACAATTGTGAATAATAA [CACACA_site3872],8.69 ± 0.53
16,TACACCCACCCACATACACACACATACACATATATA [CACACA_site8503],9.33 ± 0.71
17,ATTTGTATATAATATATATAATTTTTTTTTTTTGTT [XGTACX_negctrl_site425],8.2 ± 0.31
18,ATAACACAAAATTGTTGTACACGTGTTAATAAGTGA [XGTACX_site4452],9.12 ± 0.33
19,TAAAATATTGTTATTACATGCAACCTTATGAAAAAT [TGCATGCA_site706],8.94 ± 0.17
20,TATTTATTCTCCAACACACACACATATATTTATATA [CACACA_site7376],8.69 ± 0.53

# Reference: the supplement of paper PMC11417369
